Here are results for 21 compounds from PubChem BioAssay (EPA / NIEHS).

Inconclusive results are not listed. The source made the active and inactive calls. The calls were made as follows, unless noted: active = hit-call score of the fitted dose curve at least 0.9, where 1 is the maximum; inactive = score below 0.9.

For assay [1], the system named is Sodium/Iodide Symporter (NIS), SLC5A5 (gene 6528). Description: CPHEA_Stoker_NIS_Inhibition_RAIU: CPHEA's Radioactive Iodide Uptake (RAIU) Assay for Sodium/Iodide Symporter (NIS) Inhibition, Stoker and Laws Labs (AID 2283841; active = hit-call score of the fitted dose curve at least 0.9, where 1 is the maximum). An outline of the steps:
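Iodide uptake read as CPM of intracellular 125I (final 329 pM) after 2 h room-temperature exposure in HEPES-buffered HBSS, pH 7.4. Human NIS-expressing HEK293T cells; six concentrations 0.001–100 uM, 0.5% DMSO, normalised to DMSO wells.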

Read-out in assay [2]: Vascular cell adhesion molecule 1 (VCAM1), VCAM1 (gene 7412)
Description: BSK_MyoF_VCAM1: BioMAP Diversity Plus: MyoF Assay for Vascular cell adhesion molecule 1 (VCAM1) Biomarker Activity (AID 2284231). To be noted: primary human lung fibroblasts. An outline of the steps:
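Primary human lung fibroblasts were dosed with test chemical for 24 h, then cell-surface VCAM-1 was measured by ELISA. Activity was fitted in the positive direction against DMSO as negative control and baseline.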

Read-out in assay [3]: Collagen I, COL1A1 (gene 1277)
Description: BSK_MyoF_CollagenI: BioMAP Diversity Plus: MyoF Assay for Collagen I Biomarker Activity (AID 2284238). To be noted: primary human lung fibroblasts. Summed up: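 Human lung fibroblasts were exposed to test chemical for 24 h, then Collagen I was quantified by ELISA. Activity was fitted in the increasing direction against DMSO as the negative control and baseline.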

Read-out in assay [4]: Collagen III, COL3A1 (gene 1281)
Description: BSK_MyoF_CollagenIII: BioMAP Diversity Plus: MyoF Assay for Collagen III Biomarker Activity (AID 2284239). Conditions: primary human lung fibroblasts. An outline of the steps: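 Human lung fibroblasts were dosed with chemicals and, 24 hours later, collagen III was measured by ELISA. Activity was fitted in the positive direction against the DMSO negative-control baseline.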

Read-out in assay [5]: Interleukin 17F (IL17F), IL17F (gene 112744)
Description: BSK_BT_xIL17F: BioMAP Diversity Plus: BT Assay for Interleukin 17F (IL17F) Biomarker Activity (AID 2284243). To be noted: primary human B cells with PBMC. Summed up:
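B cell/PBMC co-culture (human primary), 24 h compound exposure; sIL-17F by Luminex xMAP; gain-of-signal fit vs DMSO baseline.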

Read-out in assay [6]: Actin alpha 1 (ACTA1), ACTA1 (gene 58)
Description: BSK_MyoF_ACTA1: BioMAP Diversity Plus: MyoF Assay for Actin alpha 1 (ACTA1) Biomarker Activity (AID 2284244). To be noted: primary human lung fibroblasts. Summed up:
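Human lung fibroblasts (MyoF system) dosed with test chemical for 24 h; α-SMA measured by ELISA. Gain of signal fitted relative to DMSO negative control as baseline.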

Read-out in assay [7]: Basic fibroblast growth factor (bFGF), FGF2 (gene 2247)
Description: BSK_MyoF_bFGF: BioMAP Diversity Plus: MyoF Assay for Basic fibroblast growth factor (bFGF) Biomarker Activity (AID 2284246). Conditions: primary human lung fibroblasts. Summed up:
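Human lung fibroblasts were dosed with chemicals and bFGF was quantified by ELISA 24 h later. Activity was fitted in the gain-of-signal direction relative to DMSO as negative control and baseline. Parallel SRB total-protein staining tracked overt cytotoxicity.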

Read-out in assay [8]: Collagen IV, COL4A1 (gene 1282)
Description: BSK_MyoF_CollagenIV: BioMAP Diversity Plus: MyoF Assay for Collagen IV Biomarker Activity (AID 2284247). Conditions: primary human lung fibroblasts. An outline of the steps:
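Primary human lung fibroblasts were exposed to test chemicals and sampled 24 h after dosing. Collagen IV levels were measured by ELISA and fitted in the positive direction against DMSO as negative control and baseline.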

Read-out in assay [9]: Plasminogen activator inhibitor-1 (PAI1), SERPINE1 (gene 5054)
Description: BSK_MyoF_PAI1: BioMAP Diversity Plus: MyoF Assay for Plasminogen activator inhibitor-1 (PAI1) Biomarker Activity (AID 2284256).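 As to outcome: PAI-1 protein level measured by ELISA in fibroblast cultures; PAI-1 read 24 h after compound addition.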 Conditions: primary human lung fibroblasts. Summed up:
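ELISA read-out of PAI-1 from primary human lung fibroblast cultures 24 h after dosing; gain-of-signal fit versus DMSO control.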

Read-out in assay [10]: Interleukin-8 (IL8), CXCL8 (gene 3576)
Description: BSK_MyoF_IL8: BioMAP Diversity Plus: MyoF Assay for Interleukin-8 (IL8) Biomarker Activity (AID 2284261). Conditions: primary human lung fibroblasts. Summed up: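 ELISA read-out of IL-8 from primary human lung fibroblasts, 24 h post-dose; positive-direction curve fitting relative to DMSO vehicle baseline.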

Read-out in assay [11]: Matrix Metallopeptidase 1 (MMP1), MMP1 (gene 4312)
Description: BSK_MyoF_MMP1: BioMAP Diversity Plus: MyoF Assay for Matrix Metallopeptidase 1 (MMP1) Biomarker Activity (AID 2284268). Conditions: primary human lung fibroblasts. Summed up:
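ELISA readout of MMP1 in primary human lung fibroblast cultures, 24 h post-dosing. Gain of signal versus DMSO vehicle control defines activity. Parallel SRB staining (0.1% after 10% TCA fixation, 560 nm) flags overt cytotoxicity.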

Read-out in assay [12]: TIMP metallopeptidase inhibitor 1 (TIMP1), TIMP1 (gene 7076)
Description: BSK_MyoF_TIMP1: BioMAP Diversity Plus: MyoF Assay for TIMP metallopeptidase inhibitor 1 (TIMP1) Biomarker Activity (AID 2284269). To be noted: primary human lung fibroblasts. Summed up: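 ELISA read-out of TIMP-1 from primary human lung fibroblast cultures 24 h after compound dosing; gain of signal relative to DMSO vehicle baseline defines activity.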

A short description of assay [13]: CCTE_Padilla_ZF_Score.General: CCTE's 144 Hour Post-fertilization zebrafish Assay Score for General Malformation, Padilla Lab (AID 2284411). Summed up: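 Wild-type zebrafish embryos were plated singly at 6-8 hpf in 10% Hanks' and exposed in sealed wells at 26C until rinsed on 5 dpf. At 6 dpf two blinded assessors scored mortality, hatching and malformations by stereomicroscopy; gain-of-signal versus DMSO.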

Assay [14] is described as follows: CCTE_Deisenroth_AIME_384WELL_CTox_Inactive: Cytotoxicity Assessment (CTOX) in CCTE's 384-well Estrogen Receptor Transactivation Assay without AIME metabolic competence (metabolism negative), Deisenroth Lab (AID 2284039; active = hit-call score of the fitted dose curve at least 0.9, where 1 is the maximum;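 also: cell viability via live-cell protease substrate cleaved to fluorescent probe; cells exposed 24 h to medium preincubated 2 h with alginate-water beads without S9; loss of fluorescence signal means loss of viability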). Summed up:
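Fluorescent protease-substrate viability readout after 24 h exposure of VM7Luc4E2 cells to conditioned medium. Chemicals (0.002–200 uM) first sat 2 h over alginate-water beads, no S9. Data fitted bidirectionally, loss of signal meaning viability loss.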

For assay [15], the target named is human Phosphodiesterase 10 (PDE10), PDE10A (gene 10846) (UniProt Q9Y233). Description: NVS_ENZ_hPDE10: NovaScreen (NVS) Enzymatic Assay for human Phosphodiesterase 10 (PDE10) (AID 2283195; active = hit-call score of the fitted dose curve at least 0.9, where 1 is the maximum). Summed up:
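Fluorescence/mobility-shift readout of PDE10A enzyme activity, taken 1 h post-dosing. Primary screen in duplicate at 25 uM; actives (e.g. ≥30% inhibition) retested as singleton concentration-response, top concentration 50 uM.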

Assay [16] in a line: CCTE_Harrill_HTTr_CellCount_MCF7: CCTE's Cell Proliferation Assessment for the High-Throughput Transcriptomics (HTTr) Platform, Harrill Lab (AID 2284012; active = hit-call score of the fitted dose curve at least 0.9, where 1 is the maximum;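 also: cells exposed to compound for six hours; intended direction is loss of nuclei count meaning fewer cells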). An outline of the steps:
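MCF-7 cells were exposed for 6 h to an eight-point dilution series; Hoechst-labeled nuclei were counted by high content imaging. Curves were fitted bidirectionally against DMSO as negative control and baseline, with signal loss indicating reduced cell count.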

Assay [17] has as its system SERPINA7 (gene 6906). Description: CCTE_GLTED_hTBG: CCTE's human Thyroxine-binding Globulin (TBG) Inhibition Assay, Great Lakes Toxicology and Ecology Division (GLTED) Lab (AID 2284343; active = hit-call score of the fitted dose curve at least 0.9, where 1 is the maximum;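 also: active chemicals lower fluorescence versus DMSO baseline by displacing probe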). An outline of the steps: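 Cell-free binding assay in which human TBG is incubated with test chemical for 2 hours and displacement of the fluorescent probe ANSA is read at 380 nm excitation/475 nm emission. Activity is fitted against DMSO as the negative control.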

The test system of assay [18] is TTR (gene 7276). Description: CCTE_GLTED_hTTR_0.125uM: CCTE's human Transthyretin (hTTR) Inhibition Assay, with 0.125uM TTR, Great Lakes Toxicology and Ecology Division (GLTED) Lab (AID 2284431).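 Also: hits lower the fluorescence signal relative to DMSO baseline.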 An outline of the steps: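 Cell-free displacement of the fluorescent probe ANSA from human TTR (0.125uM) after 2 h incubation with test chemical. Fluorescence read at 380 nm excitation/475 nm emission; loss of signal fitted relative to DMSO baseline.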

The target of assay [19] is Bile acid receptor (Homo sapiens) (UniProt Q96RI1). Description: OT_FXR_FXRSRC1_0480: Odyssey Thera (OT) 8-hour HEK293T Protein-Complementation Assay for Farnesoid X receptor/SRC-1 Co-activator (AID 2283383; active = hit-call score of the fitted dose curve at least 0.9, where 1 is the maximum). An outline of the steps:
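HEK293T cells expressing FXR and SRC-1 fused to reporter fragments were dosed with compound for 8 h; fluorescence from the reconstituted reporter marked co-activator recruitment. Gain of signal was fitted against the DMSO baseline.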

Chain of human Phosphodiesterase 10 (PDE10), PDE10A (gene 10846) (Q9Y233 whole entry, looked up): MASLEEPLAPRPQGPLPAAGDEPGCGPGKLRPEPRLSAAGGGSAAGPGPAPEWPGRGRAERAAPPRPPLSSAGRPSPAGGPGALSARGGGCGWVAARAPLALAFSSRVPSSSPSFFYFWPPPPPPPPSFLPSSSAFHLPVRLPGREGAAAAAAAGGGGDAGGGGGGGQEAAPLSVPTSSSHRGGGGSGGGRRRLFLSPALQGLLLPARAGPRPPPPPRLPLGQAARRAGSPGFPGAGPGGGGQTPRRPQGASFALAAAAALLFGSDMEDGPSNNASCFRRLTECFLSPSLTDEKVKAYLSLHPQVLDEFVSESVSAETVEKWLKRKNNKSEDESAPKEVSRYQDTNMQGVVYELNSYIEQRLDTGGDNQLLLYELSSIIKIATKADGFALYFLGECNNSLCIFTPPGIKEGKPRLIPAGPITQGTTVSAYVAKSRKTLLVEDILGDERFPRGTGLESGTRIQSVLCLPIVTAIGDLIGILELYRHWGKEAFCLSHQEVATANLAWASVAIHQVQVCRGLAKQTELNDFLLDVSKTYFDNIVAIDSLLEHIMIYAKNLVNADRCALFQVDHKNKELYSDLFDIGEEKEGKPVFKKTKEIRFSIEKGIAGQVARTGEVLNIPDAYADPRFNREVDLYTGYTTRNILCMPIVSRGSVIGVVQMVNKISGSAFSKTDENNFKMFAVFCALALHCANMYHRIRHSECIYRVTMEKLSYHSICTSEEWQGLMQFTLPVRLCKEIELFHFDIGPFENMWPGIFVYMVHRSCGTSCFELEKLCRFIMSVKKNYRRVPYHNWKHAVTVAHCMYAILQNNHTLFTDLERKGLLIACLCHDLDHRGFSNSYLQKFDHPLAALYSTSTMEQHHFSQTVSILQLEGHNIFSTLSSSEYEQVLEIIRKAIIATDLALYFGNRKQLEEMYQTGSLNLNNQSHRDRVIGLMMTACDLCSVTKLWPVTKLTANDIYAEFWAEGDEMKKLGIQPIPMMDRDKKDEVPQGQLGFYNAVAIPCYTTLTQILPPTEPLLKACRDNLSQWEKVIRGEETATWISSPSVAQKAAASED
Chain of Bile acid receptor (Homo sapiens) (Q96RI1 whole entry, looked up, the tested form may be a part): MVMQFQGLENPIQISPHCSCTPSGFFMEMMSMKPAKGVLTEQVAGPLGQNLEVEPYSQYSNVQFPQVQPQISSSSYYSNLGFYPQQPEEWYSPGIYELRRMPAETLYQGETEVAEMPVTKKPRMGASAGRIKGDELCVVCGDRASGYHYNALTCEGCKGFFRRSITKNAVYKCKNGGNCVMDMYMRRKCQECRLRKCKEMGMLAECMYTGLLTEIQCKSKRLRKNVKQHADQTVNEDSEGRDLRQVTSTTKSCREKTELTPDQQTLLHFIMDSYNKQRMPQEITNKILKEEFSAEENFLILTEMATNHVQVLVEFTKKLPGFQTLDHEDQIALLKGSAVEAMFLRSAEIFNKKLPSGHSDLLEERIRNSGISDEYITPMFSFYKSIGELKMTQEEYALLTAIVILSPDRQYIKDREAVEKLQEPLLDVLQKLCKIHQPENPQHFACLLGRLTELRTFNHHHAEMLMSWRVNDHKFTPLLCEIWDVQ

Take `Cc1cccnc1`: the outcome in [1], in [2], in [3], in assay [4], in [5] and in assay [6] was inactive. Moreover, the result in assay [7], in assay [8], in assay [9], in assay [10], in assay [11] and in assay [12] was inactive. In assay [13], the compound was called inactive.

`C1=CCC=C1`: the call in [14] was inactive.

Take `COC(=O)c1ccccc1`: the outcome in assay [15] was inactive.

As a reminder, the AC50 is the concentration giving half of the maximal activity seen. With `CCCCCCCCCCC1CO1` (centres undefined), the AC50 in assay [2] is 30.7 µM (active); in assay [3], 31.8 µM (active); in [4] it was 31.2 µM (active); in assay [6], 33.5 µM (active); in [7], 31.1 µM (active); in assay [9], 29 µM (active). Besides, the AC50 was 3.97 µM (active) in [11] and 32.3 µM (active) in assay [12]. In addition, the result in assay [5], in [8] and in assay [10] was inactive.

For `CN(C)CCC(c1ccc(Cl)cc1)c1ccccn1` (centres undefined), the result in assay [2], in [3], in assay [4], in [5], in assay [6] and in assay [7] was inactive. Also, the result in assay [8], in assay [9], in assay [10], in [11], in [12] and in assay [13] was inactive.

For the compound `CN(C)CCCN1c2ccccc2CCc2ccc(Cl)cc21`, the result in [16] was inactive.

Regarding `F[B-](F)(F)F`, the AC50 in assay [1] is 0.82 µM (active).

`CCCOCCC`: the outcome in assay [15] was inactive.

Turning to `CC(C)CC(=O)O`, the call in assay [15] was inactive.

Regarding `CN(C)c1ccc(C(c2ccccc2)c2ccc(N(C)C)cc2)cc1`, the result in assay [2], in [3], in assay [4], in assay [7], in [9] and in assay [10] was inactive. For the same compound, the outcome in assay [11] and in assay [12] was inactive. Also, the AC50 was 29 µM (active) in [5], 32.7 µM (active) in [6], 11.9 µM (active) in assay [8] and 22.3 µM (active) in assay [13].

On to `CCCCCCCCCCCCCCCCCC[N+](C)(C)C`, for which the half-maximal activity concentration (AC50) in [15] was 1.71 µM (active); in [2], 3.33 µM (active); in assay [3], 1.35 µM (active); in assay [4] it was 2.73 µM (active); in [5], 2.08 µM (active); in assay [6], 1.69 µM (active). Moreover, the AC50 in assay [7] is 3.73 µM (active); in assay [8], 3.72 µM (active); in [9] it was 3.36 µM (active); in assay [10], 8.89 µM (active); in assay [11] it was 1.24 µM (active); in [12] it was 8.13 µM (active). Besides, the outcome in [13] was inactive.

As to `COc1ccccc1OCC(O)CO` (centres undefined), the AC50 in assay [15] is 25 µM (active).

Take `CC1=NN(c2cc(Cl)c(S(=O)(=O)O)cc2Cl)C(=O)C1N=Nc1ccc(S(=O)(=O)O)cc1` (centres undefined): the results for the AC50 in [17] and in assay [18] were 39.4 µM (active) and 18.8 µM (active), respectively.

With `CC1=C(CC(=O)O)c2cc(F)ccc2/C1=C\c1ccc(S(C)=O)cc1` (centres undefined), in assay [16], the compound was called inactive.

Turning to `CCCCCCC1CCC(=O)O1` (centres undefined), the result in [14] was inactive.

With `O=C(c1ccccc1)c1ccccc1O`, the AC50 in [17] was 17.9 µM (active); in [18], 1.05 µM (active).

With `CCOC(=O)CC(=O)OCC`, the result in [19] was inactive.

`CCc1cc(C(N)=S)ccn1`: the outcome in assay [16] was inactive.

`Cc1cc(-n2nc3ccc(Cl)cc3n2)c(O)c(C(C)(C)C)c1`: the result in assay [2], in assay [3], in [4], in assay [5], in assay [6] and in [7] was inactive. In addition, the result in assay [8], in [9], in assay [10], in [11], in assay [12] and in assay [13] was inactive.

On to `Cc1cc(O)cc(C)c1Cl`, for which the call in assay [16] was inactive. The AC50 is 22.3 µM (active) in assay [17] and 7.71 µM (active) in assay [18].

Regarding `CC(C)CC(=O)CC(C)CC(C)C` (centres undefined), the result in [15], in assay [2], in [3], in assay [4], in assay [5] and in assay [6] was inactive. For the same compound, the outcome in assay [7], in assay [8], in assay [9], in assay [10], in assay [11] and in assay [12] was inactive. Further, in [13], the result was inactive.
